Results filed as inconclusive are left out. The source made the active and inactive calls. Unless noted, calls follow the shape of the dose curve; as a rule, active = well fitted curve in the direction sought with a large enough effect in the repeat runs; inconclusive = weak or mixed curves; inactive = no such curve, though single readings can be large; an effect the other way counts as inactive or inconclusive.
How the values were obtained:
[1] = qHTS assay for small molecule agonists of the p53 signaling pathway (AID 651631; calls by dose curve; also: nearly all actives have a fitted effect of over 15% in size)
How it was run: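 p53RE-bla HCT-116 cells; compounds 16 h, 37 °C; LiveBLAzer B/G FRET substrate 2 h RT; fluorescence intensity read-out, qHTS format.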

[2] = qHTS assay for small molecules that induce genotoxicity in human embryonic kidney cells expressing luciferase-tagged ATAD5 (AID 651632); also: nearly all actives have a fitted effect of over 15% in size
How it was run: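 Increased luciferase signal from ATAD5-tagged reporter cells indicates DNA-damage-driven ATAD5 induction. HEK293T cells are treated for 16 hr at 37C before detection with Amplite.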

[3] = qHTS assay for small molecule agonists of the p53 signaling pathway - cell viability (AID 651633; calls by dose curve;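 also: p53RE-bla HCT reporter cells with a stable beta-lactamase p53 reporter; series mostly up to about 83 µM; nearly all actives have a fitted effect of over 30% in size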)
How it was run: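 Viability counter-read: CellTiter-Glo luminescence (30 min, room temperature) in the same p53RE-bla plates. These plates had been exposed to compounds for 16 h at 37 C.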

[4] = qHTS assay for small molecules that induce genotoxicity in human embryonic kidney cells expressing luciferase-tagged ATAD5 - cell viability (AID 651634; calls by dose curve; also: nearly all actives have a fitted effect of over 25% in size)
How it was run: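 Cytotoxicity counterscreen in HEK293T cells bearing an ATAD5-luciferase reporter: live-cell protease activity measured by CellTiter-Fluor fluorescence after 15.5 hr compound exposure.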

[5] = qHTS assay for small molecule disruptors of the mitochondrial membrane potential - cell viability (AID 720634; calls by dose curve;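 also: human HepG2 liver cancer cells; series mostly up to about 83 µM; nearly all actives have a fitted effect of over 20% in size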)
How it was run: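 After overnight attachment at 37 C, HepG2 cells received compound or DMSO vehicle for 1 hr. Viability is then taken from ATP-driven luminescence following a 30 min room-temperature CellTiter-Glo step.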

[6] = qHTS assay to test for compound auto fluorescence at 590 nm (red) in HepG2 cells (AID 720674)
How it was run: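 1 hr compound incubation on HepG2 cells, 37 C, 5% CO2; plate read ex 540 nm / em 590 nm; intensities reported as Rose Bengal sodium equivalents.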

[7] = qHTS assay to test for compound auto fluorescence at 535 nm (green) in HepG2 cells (AID 720675)
[8] = qHTS assay to test for compound auto fluorescence at 460 nm (blue) in HEK293 cells (AID 720678)
How it was run: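 Blue read-out at excitation 405 nm and emission 460 nm follows overnight compound exposure of HEK293 cells at 37C in 5% CO2. Activity is given as auto fluorescence equivalency to triamterene.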

[9] = qHTS assay to test for compound auto fluorescence at 535 nm (green) in HEK293 cells (AID 720680)
[10] = qHTS assay to test for compound auto fluorescence at 460 nm (blue) in HEK293 cell free culture (AID 720681)
How it was run: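 Blue fluorescence (Ex 405/Em 460 nm, triamterene-equivalent) was read immediately after pin transfer of compound or DMSO into medium (DMEM, 10% FBS) without cells.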

[11] = qHTS assay to test for compound auto fluorescence at 535 nm (green) in HEK293 cell free culture (AID 720682)
How it was run: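 Cell-free medium (DMEM, 10% FBS) receives compound or DMSO by pintool. Plate read directly at Ex 485/Em 535 nm. Signal converted to fluorescein equivalency.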

[12] = qHTS assay to test for compound auto fluorescence at 590 nm (red) in HEK293 cell free culture (AID 720683)
How it was run: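 Red-channel autofluorescence of compounds in culture medium (DMEM, 10% FBS), no cells, measured at 540/590 nm. Rose Bengal sodium is the reference fluorophore for equivalence.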

[13] = qHTS assay to test for compound auto fluorescence at 460 nm (blue) in HepG2 cell free culture (AID 720685)
How it was run: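 Compound (23 nL) or DMSO pinned into cell-free MEM with 10% FBS; blue fluorescence read at 405/460 nm excitation/emission, expressed as auto-fluorescence equivalency to triamterene.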

[14] = qHTS assay to test for compound auto fluorescence at 535 nm (green) in HepG2 cell free culture (AID 720686)
[15] = qHTS assay to test for compound auto fluorescence at 460 nm (blue) in HepG2 cells (AID 720687)
How it was run: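 Blue-channel autofluorescence (Ex/Em 405/460 nm, triamterene-equivalent) was measured after 1 hr compound exposure at 37 C, 5% CO2. Cells were HepG2, plated overnight at 37 C in MEM plus 10% FBS.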

[16] = biological target: Glucocorticoid receptor (Homo sapiens) (UniProt P04150); assay: qHTS assay to identify small molecule agonists of the glucocorticoid receptor (GR) signaling pathway (AID 720691; active = well fitted activation curve with a large enough effect in the signal ratio in the repeat runs, not every such curve was filed as active; the % refers to the signal ratio)
Sequence of Glucocorticoid receptor (Homo sapiens) (P04150 whole entry, looked up): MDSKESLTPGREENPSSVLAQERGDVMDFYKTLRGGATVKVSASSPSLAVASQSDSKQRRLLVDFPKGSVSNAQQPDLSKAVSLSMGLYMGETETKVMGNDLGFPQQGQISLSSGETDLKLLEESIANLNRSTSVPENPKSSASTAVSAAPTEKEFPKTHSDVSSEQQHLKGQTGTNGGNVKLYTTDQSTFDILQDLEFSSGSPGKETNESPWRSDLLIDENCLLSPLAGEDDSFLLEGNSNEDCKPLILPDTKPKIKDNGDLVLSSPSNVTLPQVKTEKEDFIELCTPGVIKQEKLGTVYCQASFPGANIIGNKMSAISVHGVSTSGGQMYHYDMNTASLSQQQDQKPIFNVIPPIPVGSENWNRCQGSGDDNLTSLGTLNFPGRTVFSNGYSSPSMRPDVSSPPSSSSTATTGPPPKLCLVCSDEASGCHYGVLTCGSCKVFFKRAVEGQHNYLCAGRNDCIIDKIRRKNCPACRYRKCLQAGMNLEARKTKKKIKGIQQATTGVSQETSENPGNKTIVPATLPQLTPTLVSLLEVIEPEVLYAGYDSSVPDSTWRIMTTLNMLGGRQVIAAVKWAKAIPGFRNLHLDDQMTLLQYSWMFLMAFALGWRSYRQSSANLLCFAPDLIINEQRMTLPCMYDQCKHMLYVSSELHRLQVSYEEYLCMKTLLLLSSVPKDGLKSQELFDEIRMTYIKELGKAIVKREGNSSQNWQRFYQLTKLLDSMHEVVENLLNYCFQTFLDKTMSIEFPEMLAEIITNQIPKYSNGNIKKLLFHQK
How it was run: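 Agonist mode in a HeLa line carrying a GRE-controlled beta-lactamase reporter. Compounds act for 18 h at 37 C before a 2 h room-temperature FRET substrate step and fluorescence reading.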

[17] = qHTS assay to test for compound auto fluorescence at 590 nm (red) in HEK293 cells (AID 720679)
How it was run: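 Red channel, Ex/Em 540/590nm; signal expressed as equivalency to Rose Bengal sodium. HEK293, 2,000 cells/well, 10% dialyzed FBS; 23 nL compound pinned after 4-5 hr attachment; overnight 37C/5% CO2 before reading.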

[18] = qHTS assay to test for compound auto fluorescence at 590 nm (red) in HepG2 cell free culture (AID 720684)
How it was run: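 Plate contents were MEM with 10% FBS plus test compound or DMSO, no cells. Fluorescence was recorded with 540 nm excitation and 590 nm emission.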

[19] = biological target: Glucocorticoid receptor (Homo sapiens) (UniProt P04150); assay: qHTS assay to identify small molecule antagonists of the glucocorticoid receptor (GR) signaling pathway (AID 720692; active = well fitted inhibition curve with a large enough effect in the signal ratio in the repeat runs, not every such curve was filed as active; the % refers to the signal ratio)
How it was run: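 Cells plated, rested 4 h at 37 C/5% CO2; compounds in DMSO pin-transferred; dexamethasone added to 5 nM final; 18 h at 37 C; B/G FRET substrate added, 2 h room temperature; fluorescence measured.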
% is scaled to controls: 0 for no effect and ±100 for the full control effect.

BrCCCCCBr
inactive: outcome [1] | Potency [2] | outcome [3] | Potency [4] | outcome [5] | outcome [6] | outcome [7] | outcome [8] | outcome [9] | outcome [10] | outcome [11] | outcome [12] | outcome [13] | outcome [14] | outcome [15] | Potency [16]

C[C@@H]1O[C@@H](O[C@@H]2[C@@H](O)[C@H](OCCc3ccc(O)c(O)c3)O[C@H](CO[C@@H]3O[C@H](CO)[C@@H](O)[C@H](O)[C@H]3O)[C@H]2OC(=O)/C=C/c2ccc(O)c(O)c2)[C@H](O)[C@H](O)[C@H]1O
inactive: outcome [1] | Potency [2] | outcome [3] | Potency [4] | outcome [5] | outcome [6] | outcome [7] | outcome [8] | outcome [17] | outcome [9] | outcome [11] | outcome [12] | outcome [18] | outcome [13] | outcome [15]

O=S(O)(O)=S
inactive: activation [1] -6.63% [at 8.3 µM] | activation [2] 2.28% [at 8.08 µM] | activity change, negative = cytotoxicity [3] 18.5% [at 8.08 µM] | activity, negative = cytotoxicity [4] -2.41% [at 8.08 µM] | activity change, negative = cytotoxicity [5] 11.6% [at 8.08 µM] | fluorescence, relative to Rose Bengal [6] -0.423% [at 3.72 µM] | fluorescence, % of fluorescein control [7] 0.0128% [at 3.72 µM] | fluorescence, % of fluorescent control [17] 0.178% [at 3.72 µM] | fluorescence, % of fluorescein [9] -0.0177% [at 3.72 µM] | fluorescence, % of fluorescent control [10] -0.0004% [at 3.72 µM] | activity change [11] -0.0159% [at 3.72 µM] | fluorescence, % of fluorescent control [12] -0.356% [at 3.72 µM] | fluorescence, % of fluorescent control [13] -0.093% [at 3.72 µM] | fluorescence, % of fluorescein control [14] 0.0353% [at 3.72 µM] | fluorescence, % of fluorescent control [15] -0.0508% [at 3.72 µM]

CCC(C)NC(N)=O (configuration not stated)
inactive: outcome [1] | Potency [2] | outcome [3] | Potency [4] | outcome [5] | outcome [6] | outcome [7] | outcome [8] | outcome [9] | outcome [10] | outcome [11] | outcome [12] | outcome [18] | outcome [13] | outcome [14] | outcome [15]

CCCCNC1CC(C)(C)NC(C)(C)C1
inactive: outcome [1] | Potency [2] | outcome [3] | Potency [4] | outcome [5] | outcome [6] | outcome [7] | outcome [8] | outcome [17] | outcome [9] | outcome [11] | outcome [12] | outcome [13] | outcome [14] | outcome [15] | Potency [16] | outcome [19]

COCCOCCOCCOCCO
inactive: outcome [1] | Potency [2] | outcome [3] | Potency [4] | outcome [5] | outcome [6] | outcome [7] | outcome [8] | outcome [9] | outcome [10] | outcome [12] | outcome [18] | outcome [13] | outcome [15]

O=C1c2ccccc2C(=O)N1CCl
inactive: outcome [1] | Potency [2] | outcome [3] | Potency [4] | outcome [5] | outcome [6] | outcome [7] | outcome [8] | outcome [9] | outcome [10] | outcome [11] | outcome [12] | outcome [18] | outcome [13] | outcome [14] | outcome [15] | outcome [19]

CCCCCCCCCC(C)=O
inactive: outcome [1] | Potency [2] | outcome [3] | Potency [4] | outcome [5] | outcome [6] | outcome [7] | outcome [8] | outcome [17] | outcome [9] | outcome [11] | outcome [12] | outcome [18] | outcome [13] | outcome [14] | outcome [15] | Potency [16] | outcome [19]

CCCCCCCC/C=C\CCCCCCCC(=O)OCCCC
inactive: outcome [1] | Potency [2] | outcome [3] | Potency [4] | outcome [5] | fluorescence, relative to Rose Bengal [6] 0.139% [at 18.6 µM] | fluorescence, % of fluorescein control [7] -0.0204% [at 18.6 µM] | fluorescence, % of triamterene [8] -0.0584% [at 18.6 µM] | fluorescence, % of fluorescent control [17] 0.3% [at 18.6 µM] | fluorescence, % of fluorescein [9] 0.0126% [at 18.6 µM] | activity change [11] -0.0648% [at 18.6 µM] | fluorescence, % of fluorescent control [12] 0.213% [at 18.6 µM] | fluorescence, % of fluorescent control [13] -0.0292% [at 18.6 µM] | fluorescence, % of fluorescein control [14] -0.0278% [at 18.6 µM] | fluorescence, % of fluorescent control [15] -0.0041% [at 18.6 µM] | outcome [19]

CNS(=O)(=O)CCc1ccc2[nH]cc(C3CCN(C)CC3)c2c1
inactive: outcome [1] | Potency [2] | outcome [3] | Potency [4] | outcome [5] | outcome [6] | outcome [7] | outcome [8] | outcome [9] | outcome [11] | outcome [12] | outcome [18] | outcome [13] | outcome [14] | outcome [15] | Potency [16] | outcome [19]

COC(=O)C1CC(=O)C(C(=O)OC)CC1=O (configuration not stated)
inactive: activation [1] -2.34% [at 8.3 µM] | activation [2] 2.21% [at 8.08 µM] | activity change, negative = cytotoxicity [3] 20.9% [at 8.08 µM] | activity, negative = cytotoxicity [4] 31.1% [at 8.08 µM] | activity change, negative = cytotoxicity [5] 10.5% [at 8.08 µM] | fluorescence, relative to Rose Bengal [6] 0.406% [at 3.72 µM] | fluorescence, % of fluorescein control [7] 0.0015% [at 3.72 µM] | fluorescence, % of fluorescent control [17] 0.169% [at 3.72 µM] | fluorescence, % of fluorescein [9] -0.0599% [at 3.72 µM] | fluorescence, % of fluorescent control [10] 1.67% [at 3.72 µM] | activity change [11] -0.0001% [at 3.72 µM] | fluorescence, % of fluorescent control [12] 0.0034% [at 3.72 µM] | fluorescence, % of Rose Bengal [18] 0.258% [at 3.72 µM] | fluorescence, % of fluorescent control [13] 2.39% [at 3.72 µM] | fluorescence, % of fluorescein control [14] -0.0181% [at 3.72 µM] | fluorescence, % of fluorescent control [15] 1.56% [at 3.72 µM]

O=C(/N=N/C(=O)OCc1ccccc1)OCc1ccccc1
inactive: outcome [1] | Potency [2] | outcome [3] | Potency [4] | outcome [6] | outcome [7] | outcome [8] | outcome [17] | outcome [9] | outcome [10] | outcome [11] | outcome [12] | outcome [18] | outcome [13] | outcome [15]

O=C(O)Cc1cn(-c2ccccc2)nc1-c1ccc(Cl)cc1
inactive: outcome [1] | Potency [2] | outcome [3] | Potency [4] | outcome [5] | outcome [6] | outcome [7] | outcome [17] | outcome [9] | outcome [10] | outcome [11] | outcome [12] | outcome [18] | outcome [13] | outcome [14] | outcome [15] | Potency [16] | outcome [19]

C=C(C)C1CCC(C)(O)CC1 (configuration not stated)
inactive: outcome [1] | Potency [2] | outcome [3] | Potency [4] | outcome [5] | outcome [6] | outcome [7] | outcome [8] | outcome [17] | outcome [9] | outcome [12] | outcome [18] | outcome [13] | outcome [14] | outcome [15] | outcome [19]

C=C(C)C(=O)OCCNC(C)(C)C
inactive: outcome [1] | Potency [2] | outcome [3] | Potency [4] | outcome [5] | outcome [6] | outcome [7] | outcome [9] | outcome [10] | outcome [11] | outcome [12] | outcome [13] | outcome [14] | outcome [15] | Potency [16] | outcome [19]
